C diff HTS: C. difficile growth inhibition | Clostridium difficile clinical isolate growth, OD600, 24 h; hits give low values | growth activity, negative = inhibition, % at 16 µg/mL (by protocol) | 86,000 compounds, 0.25% hits | AID 1259249;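 active = mean growth activity at or below -80% and every replicate also at or below -80%; inconclusive = mean at or below -80% but some replicate above -80%; inactive = mean growth activity above -80%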
T cruzi growth-1: T. cruzi proliferation inhibition. AID 624255. inhibition, % at 8.34 µM. T. cruzi beta-gal in NIH3T3, GalScreen luminescence, 90 h. 77,000 compounds, 5.9% hits;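 active = mean inhibition above about 93%, with at least 55% of replicates each passing it, limit read from the data, passing the limit was not always enough; inconclusive = only one of those two conditions holds; inactive = neither condition holds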
Pf Dd2 growth: P. falciparum Dd2 growth inhibition; SYBR Green, 72 h; hits give low values; activity change, % at 10 µM; 94,000 compounds, 2.3% hits; AID 1159554; in the data active = activity change below about -80%; inconclusive = no clear call, values can overlap the other calls
T cruzi growth-2: blocks T. cruzi growth in NIH3T3 host cells; inhibition, % at 8.35 µM; T. cruzi beta-gal in NIH3T3, GalScreen luminescence, 90 h; 5,600 compounds, 72% hits; shares compounds with T cruzi growth-1;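 active = mean replicate inhibition above about 95% and at least 55% of replicates individually reaching it, limit read from the data; inconclusive = only one of the two criteria is met; inactive = neither criterion is met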
T cruzi growth-3: blocks T. cruzi growth in NIH3T3 host cells; T. cruzi beta-gal in NIH3T3, GalScreen luminescence, 90 h; 5,600 compounds, 21% hits; inhibition, % at 2.09 µM; shares compounds with T cruzi growth-1;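 active = mean inhibition above about 95%, with at least 55% of replicates also reaching it, limit read from the data; inconclusive = meets just one of the two conditions; inactive = meets neither condition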
NIH3T3 tox: kills mouse NIH/3T3 fibroblasts; AID 651742; NIH/3T3 viability, CellTiter-Glo ATP luminescence, 90 h; 5,600 compounds, 14% hits; shares compounds with T cruzi growth-1; cytotoxicity (signal decrease), % at 8.35 µM;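 active = mean signal decrease across replicates above about 35% based on untreated-well scatter, with enough replicates individually passing, limit read from the data; inconclusive = no rule stated though some were filed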
3T3 cytotox 2: kills mouse NIH/3T3 fibroblasts. shares compounds with T cruzi growth-1. NIH/3T3 viability, CellTiter-Glo ATP luminescence, 90 h. inhibition, % at 24.9 µM. 5,600 compounds, 56% hits. AID 651744;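 active = mean loss of cell viability signal at or above a set limit, and enough replicates individually reaching it; inconclusive = meets only the mean limit or only the replicate share; inactive = meets neither condition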
Hits are given with their value; i = inactive; ? = inconclusive; nt = no result shown. A selection: hits, their analogues and other compounds. The true share with any hit is near 6.8%.

SMILES	C diff HTS	T cruzi growth-1	Pf Dd2 growth	T cruzi growth-2	T cruzi growth-3	NIH3T3 tox	3T3 cytotox 2
O=S(=O)(Cc1ccccc1)N1CCCCN2[C@H](CO)[C@H](c3ccc(-c4cccnc4)cc3)[C@H]2C1	i	108	i	108	i	i	27
C[C@H](CO)N1C[C@H](C)[C@H](CN(C)Cc2ccncc2)Oc2ccc(NC(=O)Nc3ccc4c(c3)OCO4)cc2C1=O	i	117	i	i	i	i	34
O=C(C[C@H]1C[C@@H]2c3cc(NC(=O)Nc4ccccc4F)ccc3O[C@@H]2[C@@H](CO)O1)NC1CCCCC1	i	158	i	?	i	i	i
CCC(=O)N1CC2(C1)CN(Cc1ccc(OC)cc1)[C@H](CO)c1[nH]c3cc(OC)ccc3c12	i	nt	i	nt	nt	nt	nt
COc1ccc2c3c(n(C)c2c1)[C@H](CO)N(Cc1cccnc1)CC31CN(Cc2cccnc2)C1	i	nt	i	nt	nt	nt	nt
COc1ccc(-c2ccc3c(c2)[C@@H]2[C@@H](CCN2Cc2ccncc2)[C@@H](CO)N3)cc1	i	i	i	nt	nt	nt	nt
COc1ccc(S(=O)(=O)N(C)C[C@H]2OCCCC[C@@H](C)Oc3ccc(NS(=O)(=O)c4ccc(C)cc4)cc3C(=O)N([C@H](C)CO)C[C@@H]2C)cc1	i	i	i	nt	nt	nt	nt
COc1ccc(S(=O)(=O)N(C)C[C@@H]2OCCCC[C@@H](C)Oc3ccc(NC(=O)Nc4c(C)noc4C)cc3C(=O)N([C@@H](C)CO)C[C@H]2C)cc1	i	i	i	nt	nt	nt	nt
COc1cccc(NC(=O)N(C)C[C@H]2Oc3cc(C#Cc4ccc(F)cc4)ccc3S(=O)(=O)N([C@@H](C)CO)C[C@@H]2C)c1	i	?	i	98.7	107.7	i	51.8
C[C@@H]1CCCCO[C@@H](CN(C)C(=O)Nc2cccc3ccccc23)[C@@H](C)CN([C@H](C)CO)C(=O)c2cc(NC(=O)C3CCCCC3)ccc2O1	i	i	i	nt	nt	nt	nt
CC=Cc1ccc2n(c1=O)C[C@H]1[C@H](CO)[C@@H](C(=O)NCCC)[C@@H]2N1CC1CC1 (mixture of isomers)	i	102	i	i	i	i	i
C[C@H](CO)N1C[C@H](C)[C@@H](CN(C)CC2CCCCC2)OCCCC[C@H](C)Oc2ccc(NC(=O)Nc3ccc(C(F)(F)F)cc3)cc2C1=O	i	i	i	nt	nt	nt	nt
C[C@H]1CN([C@@H](C)CO)C(=O)c2cccc(NC(=O)c3ccc(-c4nccs4)cc3)c2O[C@@H]1CN(C)Cc1ccc2c(c1)OCO2	i	i	i	nt	nt	nt	nt
Cc1ccccc1-c1ccc([C@H]2[C@H](CO)N3C(=O)CN(C(=O)c4ccc(F)cc4)C[C@@H]23)cc1	i	nt	i	nt	nt	nt	nt
CCC(=O)N(C)C[C@H]1Oc2ncc(-c3ccc(C(=O)N(C)C)cc3)cc2C(=O)N([C@H](C)CO)C[C@@H]1C	i	i	i	nt	nt	nt	nt
CC(=O)N1CC2(C1)[C@@H](c1ccccc1)[C@@H](CO)N2Cc1cc(F)ccc1F	i	nt	i	nt	nt	nt	nt
C[C@@H]1CN([C@H](C)CO)C(=O)c2cccc(NC(=O)Nc3ccc(F)cc3)c2O[C@@H]1CN(C)Cc1ccncc1	i	i	i	nt	nt	nt	nt
CCCNC(=O)Nc1ccc2c(c1)OC[C@H](C)N(Cc1ccccc1)C[C@H](C)[C@@H](OC)CN(C)C2=O	i	nt	i	nt	nt	nt	nt
CCCC#Cc1ccc([C@@H]2[C@@H](CO)N3CCCCN(S(=O)(=O)CC)C[C@@H]23)cc1	i	102	i	i	i	i	35
CN(C)CCCNC(=O)C[C@H]1CC[C@H](NS(=O)(=O)c2ccc(F)cc2)[C@H](CO)O1	i	i	i	nt	nt	nt	nt
COc1cccc(C#Cc2ccc3c(c2)O[C@H](CN(C)S(=O)(=O)c2ccccc2F)[C@H](C)CN([C@@H](C)CO)S3(=O)=O)c1	i	125	i	109	104	i	i
C[C@H](CO)N1C[C@H](C)[C@@H](CN(C)Cc2ccc3c(c2)OCO3)OCCCC[C@H](C)Oc2ccc(NC(=O)c3ccncc3)cc2C1=O	i	103	i	i	i	i	i
C/C=C/c1ccc([C@@H]2[C@H]3CN(C(=O)Nc4ccccc4F)CCCCN3[C@H]2CO)cc1	i	i	i	nt	nt	nt	nt
CCCN1C[C@H](C)[C@@H](OC)CN(C)C(=O)c2cc(NS(C)(=O)=O)ccc2OC[C@H]1C	i	i	i	nt	nt	nt	nt
C[C@@H]1CCCCO[C@@H](CN(C)CC2CCCCC2)[C@H](C)CN([C@H](C)CO)C(=O)c2cc(NC(=O)CCCCCC(=O)Nc3ccccc3N)ccc2O1	i	i	?	nt	nt	nt	nt
N#C[C@@H]1[C@H](c2ccc(C#Cc3ccc(F)cc3)cc2)[C@@H](CO)N1C(=O)C1CCC1	i	i	i	nt	nt	nt	nt

Screens: PubChem BioAssay, Broad Institute
